# From PubChem BioAssay
# Only a selection was taken, and hits are over-represented in it overall.
# Cycloheximide cs = Cycloheximide Counterscreen for Small Molecule Inhibitors of Shiga Toxin | 12% of 300,000 active | AID 2314, 2010 | max response, % | cell reporter, cycloheximide protein synthesis inhibition counterscreen; in the data active means max response mostly above about 13%, no sharp cut-off; inactive means mostly below about 14%; further: read at 38.3 µM for the half of the compounds with a filed dose; 0% is about no effect
# Shiga inhibitor = A qHTS for Small Molecule Inhibitors of Shiga Toxin. 9.2% of 290,000 active. AID 2315, 2010. inhibition, % at 38.7 µM. Vero cells, Shiga toxin protein synthesis inhibition reporter; in the data active means inhibition mostly above about 28%, no sharp cut-off; inactive means mostly below about 43%; further: 0% is about no effect
# AmpC no deterg = qHTS Inhibitors of AmpC Beta-Lactamase (assay without detergent); P00811; AmpC nitrocefin hydrolysis, absorbance 480 nm, 0.0001% Triton; Potency, µM (series often up to 57.1 µM), inactives show at the highest dose activity change, negative = inhibition, actives largely listed as inhibitors; 0.52% of 330,000 active;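 further: potency means the concentration at half of the fitted maximal effect; plate controls were no compound for no effect and no enzyme for full effect; nearly all actives have a fitted effect of over 20% in size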
# Target sequence (P00811 whole entry, looked up): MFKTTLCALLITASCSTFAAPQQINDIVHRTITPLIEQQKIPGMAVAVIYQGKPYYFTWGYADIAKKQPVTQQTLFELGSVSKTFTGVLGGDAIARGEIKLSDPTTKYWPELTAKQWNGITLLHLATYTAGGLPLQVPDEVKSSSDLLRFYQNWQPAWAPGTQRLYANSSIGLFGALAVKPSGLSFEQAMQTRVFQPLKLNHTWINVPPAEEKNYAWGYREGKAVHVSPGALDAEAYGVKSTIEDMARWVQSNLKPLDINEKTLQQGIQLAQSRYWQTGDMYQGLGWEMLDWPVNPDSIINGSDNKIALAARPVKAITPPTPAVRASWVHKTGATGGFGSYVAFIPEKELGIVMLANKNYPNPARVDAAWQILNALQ
#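 20 mM phosphate pH 7.0 + 0.01% (detergent screen) or 0.0001% Triton X-100; 5.3 nM AmpC reagent; cpd preinc 15 min RT; nitrocefin (800 uM stock) to start; A480 q20 s × 4 min; Activity was normalised to no-enzyme and no-compound control wells.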
# AmpC detergent = qHTS Inhibitors of AmpC Beta-Lactamase (assay with detergent). AID 485294, 2010. AmpC hydrolysis of nitrocefin, absorbance 480 nm, 0.01% Triton. Potency, µM (top dose mostly 114 µM), inactives show at the highest dose activity change, negative = inhibition, most hits filed as inhibitors. 0.041% of 370,000 active. P00811;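 further: potency means the concentration at half of the fitted maximal effect; 0% = no-compound wells and -100% = no-enzyme wells; nearly all actives have a fitted effect of over 25% in size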
#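 20 mM phosphate pH 7.0 + 0.01% (detergent screen) or 0.0001% Triton X-100; 5.3 nM AmpC reagent; cpd preinc 15 min RT; nitrocefin (800 uM stock) to start; A480 q20 s × 4 min; Activity was normalised to no-enzyme and no-compound control wells.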
# AMA1 RON2 block = qHTS for Inhibitors of AMA1-RON; Towards Development of Antimalarial Drug Lead: Primary Screen. Potency, µM (top dose mostly 58.2 µM), for the others: at the highest dose activity change, negative = inhibition, most hits filed as inhibitors. AlphaScreen AMA1-biotinylated RON2 peptide binding. AID 720542, 2013. Plasmodium falciparum AMA1 (3D7) - RON2 peptide interaction. 0.2% of 360,000 active;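 further: potency means the concentration at half of the fitted maximal effect; 0% = vehicle wells and -100% = peptide control; nearly all actives have a fitted effect of over 45% in size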
#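 AMA1 (3D7) with his tag at 25 nM final met compounds first, then biotinylated RON2 peptide at 25 nM; detection used donor plus acceptor beads, 10 µg/mL apiece, read by AlphaScreen after 30 min at room temperature.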
# SARS PLP yeast = qHTS of Yeast-based Assay for SARS-CoV PLP. S. cerevisiae expressing SARS-CoV PLpro, growth rescue. Potency, µM (top dose mostly 32.9 µM), for the others: at the highest dose activity, positive = growth rescue, hits mostly activators. 0.19% of 330,000 active. AID 485353, 2010; calls by dose curve; further: potency means the concentration at half of the fitted maximal effect; 0% is about no effect; nearly all actives have a fitted effect of over 55% in size
# * hit, by the source's call; i = inactive; ? = inconclusive; . = no result shown; + = active, no number; [ ] = remark or other dose. Unless noted, the call rests on the fitted dose curve; in most records, active means well fitted curve in the direction sought with a large enough effect; inconclusive means small, poorly fitted or top-dose-only effect, or another doubt; inactive means no such curve, though single readings can be large; an effect the other way counts as inactive or inconclusive.
SMILES,Cycloheximide cs,Shiga inhibitor,AmpC no deterg,AmpC detergent,AMA1 RON2 block,SARS PLP yeast
COc1ccc(C(=O)NCC(c2cccs2)S(=O)(=O)c2ccc(F)c(C)c2)cc1 (centres undefined),.,.,.,2.0%,.,.
O=C(CN1CCN(c2cccc(Cl)c2)CC1)Nc1nccs1,-2.2,-14.7,-2.3%,4.6%,22.5%,-10.0%
Oc1ccccc1OCCOc1ccccc1OCCOc1ccccc1O,9.8*,41.4,-23.0%,-10.6%,4.4%,-3.7%
Cc1cc(C)cc(NC(=O)COC(=O)c2n[nH]c3ccccc23)c1,30.7,64.8*,15.8µM*,-3.5%,18.2%,0.0%
CCC(CC)C(=O)Nc1cccc(/C(C)=N/NC(=O)c2c(Br)cnn2C)c1,-2.9,-8.2,-5.7%,0.2%,14.7%,7.7%
COc1ccc(NC(=O)c2ccc(NC(=O)C3COc4ccccc4O3)cc2)c(OC)c1 (centres undefined),.,.,.,.,19.6%,.
Cc1ccc(Cl)cc1-n1c(SCC(=O)NCCC2=CCCCC2)nc2n[nH]c(C)c2c1=N,0.6,-4.8,66.3%,?,1.5%,-3.3%
Cc1sc2nc3c4ccccc4c(NCc4ccco4)nn3c(=O)c2c1C,73.3*,134.8*,-22.7%,1.5%,-5.0%,-1.2%
CN(CC(=O)N1CCCCCC1)S(=O)(=O)c1ccc(F)cc1,39.0*,104.7*,-2.2%,1.7%,-2.9%,-1.2%
Cc1ccc(N2C(=O)/C(=C\c3ccco3)SC2=S)cc1,21.4,63.9*,-33.3%,5.8%,?,-3.5%
Nc1ccccc1C(=O)OCCOc1ccccc1,33.9*,86.5*,-31.1%,-8.5%,32.3%,-6.7%
O=C1S/C(=C/c2ccccc2)C(=O)N1CC(O)Cn1c2ccccc2c2ccccc21 (centres undefined),-1.2,-7.2,15.8µM*,-11.6%,-12.8%,-4.2%
CCOc1ccc(/C=N/Nc2ccccn2)cc1OC,39.3*,110.0*,-21.9%,-1.2%,7.7%,3.5%
COc1ccc(C(=O)NC(=S)NC(C)C)cc1Br,23.2*,64.8*,-20.7%,0.9%,9.6%,18.0%
Cc1ccc(NC(=O)Cn2c(/C=C/c3ccccc3)nc3ccccc32)cc1C,18.5*,19.2,8.91µM*,3.6%,-1.9%,-26.4%
O=c1c(-c2ccc(O)cc2)coc2cc(O)cc(O)c12,30.5*,112.3*,-42.1%,-1.6%,7.8%,1.4%
C=CCNC(=O)c1cc(-c2ccc3c(c2)OCO3)on1,34.7*,25.7,-1.7%,-1.5%,1.8%,-0.4%
Cc1ccc(C)c(OCCn2cc(/C=C(/C#N)C(=O)NCC3CCCO3)c3ccccc32)c1 (centres undefined),-2.5,-10.6,30.5%,-6.9%,-7.1%,-0.8%
Cc1cc(/C=C2\SC(=S)NC2=O)c(C)n1C1CC1,16.7,11.3,?,-0.2%,2.4%,-11.9%
COC(=O)C1=C(C)Nc2ccc(C)cc2S1,24.5*,46.8,-4.7%,-0.1%,5.8%,-1.5%
CN(CC(=O)N1CCCCCC1)S(=O)(=O)c1ccc(Br)cc1,-0.5,-3.4,-1.1%,7.1%,-1.0%,2.7%
CN(C)C(CNC(=O)c1cccs1)c1ccco1 (centres undefined),.,.,-12.0%,-14.3%,8.1%,10.0%
O=c1oc(Nc2ccccc2Cl)nc2ccccc12,23.0*,31.1,-27.0%,-0.9%,0.0%,0.6%
COc1cccc(/C(C)=N/NC(=O)c2ccc(N(C)C)cc2)c1,33.2*,68.6*,-15.9%,-3.8%,-1.1%,-2.0%
CC1(C)C(=Cc2ccccc2)C(=O)c2ccccc21,.,.,.,.,4.5%,.
SMILES,Cycloheximide cs,Shiga inhibitor,AmpC no deterg,AmpC detergent,AMA1 RON2 block,SARS PLP yeast
C=CCC[C@@H](Cc1ccc(F)cc1)C(=O)OC[C@@H](C)NC(=O)[C@@H](CC=C)CC(=O)N[C@H](CO)Cc1ccccc1,.,.,221.5%,.,-2.1%,-9.1%
CCc1cc(C(=O)NNC(=S)NC2CCCCC2)cs1,46.3*,54.3*,?,3.5%,127.5%,4.0%
Cc1ccc2nc(NCc3ccccc3)c3nnnn3c2c1,.,.,.,14.6%,.,.
CN1CCN(NC(=O)CN(C)S(=O)(=O)c2cc(Cl)ccc2Cl)CC1,-2.7,-4.0,-5.8%,-4.2%,4.7%,0.2%
CNC(=O)/C(C#N)=C/c1cccc(Oc2ccccc2)c1,42.0*,64.0*,10.6%,-1.4%,7.4%,-4.9%
COc1ccccc1N1CCN(C(=O)/C=C/c2cccs2)CC1,17.5*,54.2*,2.3%,0.7%,9.4%[2.32 µM],2.6%
COc1ccc(CCNC(=O)COc2ccccc2[N+](=O)[O-])cc1OC,1.1,-8.2,19.3%,2.1%,0.5%,4.8%
Cc1ccc(NC(=O)Nc2cnc3ccccc3c2)cc1,30.5*,45.0*,-27.4%,-5.3%,-9.7%,-0.5%
CC1CCN(S(=O)(=O)c2csc(C(N)=O)c2)CC1,.,.,.,3.8%,.,.
CC(=O)N/C(N)=N/c1nc2cc([N+](=O)[O-])ccc2o1,27.1*,81.2,-15.7%,3.6%,31.0%,-1.1%
COc1ccc(CN2CCn3nc(C(=O)NC(C)C)cc3C2=O)cc1,1.2,-12.9,2.2%[2.29 µM],-0.3%,-1.8%,-0.6%
COc1cc2c(C(=O)N3CCN(C)CC3)c(C)oc2cc1Br,2.0,26.7,6.4%,0.1%,-6.7%,0.0%
C/C(=N/OC(=O)c1ccccc1)c1oc(C)nc1C,51.3*,63.8*,-0.6%,-4.8%,-26.0%,-1.4%
Cn1ncc2c(N3CCN(c4ccc(F)cc4)CC3)ncnc21,.,.,.,-0.8%,.,.
O=S(=O)(N/N=C/c1ccc(N2CCOCC2)cc1)c1ccc(Br)cc1,-1.8,47.8,11.2µM*,?,-0.6%,-2.9%
Cc1ccc(/C=C2\SC(=S)N(CC3CCCO3)C2=O)o1 (centres undefined),1.3,8.5,-49.2%,3.0%,?,-2.0%
COc1ccc(/C=C2\CCCCC2=O)cc1,.,.,.,.,-26.9%,.
O=C(CSc1nc(-c2ccccc2)cs1)NC(=O)NCc1ccco1,24.7*,19.0,-20.5%,?,0.9%,-16.5%
O=C1C(Cl)=C(N2CCN(Cc3ccccc3)CC2)C(=O)N1Cc1ccccc1,1.3,-13.5,-23.9%,-10.7%,-14.2%,-5.4%
CCc1nonc1NC(=O)c1oc2cc(C)c(C)cc2c1C,25.1*,36.6,-11.6%,1.8%,10.2%,?
CCOc1ccc(NC(=O)C(=O)NCc2ccco2)cc1,.,.,.,1.4%,.,.
CCCCCOc1ccc(/C=c2\sc3ncnn3c2=O)cc1,-0.5,-22.5,-10.1%,-0.4%,.,-6.1%
O=[N+]([O-])c1ccccc1Oc1ccccc1Cl,14.9*,19.7,-5.5%,-14.6%,-8.5%,5.4%
Cc1ccc(NC(=O)NC(=O)c2cnccc2C(F)(F)F)c(C)c1,6.7,-3.3,30.7%,-14.3%,-1.3%,0.0%
O=C1COc2ccc(-c3csc(NCC4CCCO4)n3)cc2N1 (centres undefined),-2.1,-7.0,1.7%,-12.3%,5.4%,2.0%
